# High-throughput results deposited in PubChem by National Center for Advancing Translational Sciences (NCATS).
# HP1b binding inh – HP1-beta chromodomain-methylated histone interaction inhibition. Potency, µM (doses to about 114 µM), without a hit: at the highest dose activity change, negative = inhibition, usual class: inhibitors. P83916. hit rate 0.56% among 390,000. AlphaScreen HP1-beta / biotin-H3K9me3 peptide binding; further: nearly all actives have a fitted effect of over 70% in size
#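 HP1-beta protein (50 nM final) preincubated 30 min at room temperature with biotinylated H3(1-18)K9me3 peptide (50 nM) in PBS pH 7.4, 0.01% Tween-20, then compound added for 30 min. AlphaScreen streptavidin donor/nickel chelate acceptor beads (10 ug/mL final), 30 min dark, luminescence read.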
# G9a block – blocks human histone lysine methyltransferase G9a; Q96KQ7; G9a H3K9 monomethylation, AlphaScreen, 2 h; Potency, µM (titrated, usually from 102 µM), without a hit: at the highest dose activity, negative = inhibition, actives largely listed as inhibitors; hit rate 8.8% among 350,000; further: on the % scale 0 is the no-effect control and ±100 the full control effect; nearly all actives have a fitted effect of over 75% in size
#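 Using a bead-based AlphaScreen, monomethylated H3K9 product from 2 h room-temperature reactions (G9a 20 nM, peptide 500 nM, SAM 20 uM) was detected with 0.5 ug/mL rabbit anti-H3K9me1 antibody.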
# Sfp PPTase inh – inhibitors of Bacillus subtilis Sfp phosphopantetheinyl transferase; Q9F4F7; Biochemical Sfp PPTase activity, qHTS; Potency, µM, for the others: largest response in the series, negative = inhibition, actives largely listed as inhibitors; hit rate 3.5% among 310,000;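 further: the enzyme is Sfp with the accession as filed and its product quenches rhodamine fluorescence; 0% = enzyme reaction without inhibitor and -100% = no enzyme wells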
#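 Buffer: 50 mM Hepes-Na pH 7.6, 10 mM MgCl2, 0.01% Nonidet P-40, 0.01% BSA. Enzyme 15 nM, pre-exposed to compound 15 min; substrates then added and fluorescence change tracked over 30 min.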
# BAZ2B block – blocks human BAZ2B; Q9UIF8; AlphaScreen BAZ2B-H3K14Ac peptide displacement; Potency, µM (highest dose often 114 µM), for inactives: at the top dose activity change, negative = inhibition, usual class: inhibitors; hit rate 4.4% among 360,000; AID 504333; further: on the % scale 0 is the no-effect control and ±100 the full control effect; nearly all actives have a fitted effect of over 60% in size
#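 Inhibition is scored as reduced AlphaScreen emission. The BAZ2B/b-H3(5-23)K14Ac complex (50 nM each) in PBS pH 7.4, 0.01% Tween-20 meets compound (up to 110 uM) for 30 min at RT before bead addition.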
# JMJD2A Tudor inh – JMJD2A Tudor domain (human) inhibition. O75164. AlphaScreen JMJD2A-Tudor / H3K4me3 peptide binding. Potency, µM (titrated, usually from 114 µM), for inactives: at the top dose activity change, negative = inhibition, usual class: inhibitors. hit rate 4.4% among 390,000; further: on the % scale 0 is the no-effect control and ±100 the full control effect; nearly all actives have a fitted effect of over 50% in size
# * = called active by the depositor; ? = inconclusive; · = no result shown; ! = not active in a repeat; [ ] = another dose, or the depositor's remark. A selection: hits, their analogues and other compounds. The true share with any hit is near 12%. The call rests on the fitted dose curve; in most records, active means well fitted curve in the direction sought with a large enough effect; inconclusive means small, poorly fitted or top-dose-only effect, or another doubt; inactive means no such curve, though single readings can be large; an effect the other way counts as inactive or inconclusive. Potency means the concentration at half of the fitted maximal effect.
SMILES,HP1b binding inh,G9a block,Sfp PPTase inh,BAZ2B block,JMJD2A Tudor inh
N#Cc1nc(-c2cccs2)oc1NCC1CCCO1 (centres undefined),22%,21%[12.7 µM],13%,1%,-14%
CCc1nnc(NC(=O)CSc2nnc(COc3ccccc3C)o2)s1,56%,50µM*,?,0%,-8%[57.1 µM]
O=C(CC1Oc2ccc(Cl)cc2NC1=O)NC1CCCCCC1 (centres undefined),48%,79µM*,-8%,10%,-8%
COc1ccc(S(=O)(=O)N2CCc3ccccc32)cc1NC(C)=O,34%,?,20%,-12%,-2%[11.4 µM]
COc1ccc(Nc2cc(C(=O)NCc3cccnc3)c3ccccc3n2)c(OC)c1,·,45µM*,6%,?,·
COc1ccc(Nc2nc(Nc3ccc(OC)cc3OC)nc(N3CCOCC3)n2)c(OC)c1,7%,?,·,7.9µM*,?
O=C(Cn1c(-c2ccccc2)noc1=O)NCc1ccccc1,29%,-3%,4%,7%,-18%
CCc1ccc(C(=O)NNC(=O)[C@H](C)NC(=O)c2ccco2)cc1,48%,·,·,·,-12%
O=C(NCC1CCCO1)c1ccccc1NS(=O)(=O)c1cc([N+](=O)[O-])ccc1Cl (centres undefined),34%,·,·,·,-18%
O=C(Nc1nnc(C2CC2)s1)C1CC(=O)N(c2ccc3c(c2)OCCO3)C1 (centres undefined),-27%,-14%[59 µM],18%,50µM*,45µM*
CC(=O)NNC(=O)c1ccncc1,50%,-5%[59 µM],12%,4%,-7%
O=C(CCS(=O)(=O)c1cccc2nonc12)Nc1ccc(Br)cc1,5%,8%,12%,-1%,79µM*!
COc1ccc(-c2c[n+]3c4n2CCCCC4=C(c2ccc(Br)cc2)C3)cc1,-13%,8.9µM*,45µM*,40µM*,56µM*
Cc1cc(CN2CCCC(C(=O)Nc3cccc(-n4cccn4)c3)C2)cc(C)c1O (centres undefined),14%,?,11%,-10%,-24%
Clc1ccccc1/C=C/c1ccnc2ccccc12,121%,290%,?,273%,54%
CC(=O)N[C@H]1[C@H](Oc2ccc3c(c2)CCC2C3CC[C@]3(C)C(=O)CCC23)O[C@H](CO)[C@@H](O)[C@@H]1O (some centres undefined),28%,20%,18%,4%,-10%
COc1ccc(CCN2C(=O)c3ccccc3C2(O)c2ncc[nH]2)cc1OC (centres undefined),-20%,22µM*,?,?,-6%[11.4 µM]
CCO[C@H]1OC(C(=O)N2CCN(C)CC2)=C[C@@H](c2ccc(Br)cc2)[C@@H]1CCCO,29%,21%[59 µM],-1%,-1%,-19%
CCOC(=O)c1cccc(NC(=O)c2cc3sccc3n2C)c1,-6%,-4%[12.7 µM],1%,-9%,?
CC1(c2ccccc2)CC(c2ccccc2)=Nc2ccccc2N1 (centres undefined),7%,·,15%,?,-19%
COc1ccccc1-c1nc(S(=O)(=O)c2ccccc2)c(N2CCCCC2)o1,?,25µM*,?,-23%,79µM*
COc1ccc(CC(=S)N2CCOCC2)cc1,?,?,16µM*,-1%,-19%[57.1 µM]
C[C@@H]1C=CC(=O)O[C@@H]1c1ccc(C(F)(F)F)cc1,·,8%,13%,5%,·
CCOC(=O)c1c(C)[nH]c(O)c1C=Nc1ccc(C(F)(F)F)cc1,-8%,45µM*,-9%,-9%,?
O=S(=O)(NC1CCCCCCC1)c1ccccc1,49%,58%,1%,-1%,4%
SMILES,HP1b binding inh,G9a block,Sfp PPTase inh,BAZ2B block,JMJD2A Tudor inh
COc1ccc(C2N(c3ccc(Cl)cc3)N=C(C(C)=O)N(C)N2C(C)=O)cc1 (centres undefined),-11%,28µM*,-4%,?,?
Cc1ccc(OCCOCCOc2cccc3cccnc23)c(Br)c1,?,14%,-8%,9%,-1%[57.1 µM]
OC(CNCCC1C=Nc2ccccc21)Cn1c2ccc(Cl)cc2c2cc(Cl)ccc21 (centres undefined),?,?,11µM*,40µM*,40µM*
S=C(Nc1ccc2[nH]ccc2c1)NC1CCCCC1,3%,?,16%,?,?
O=S(=O)(c1ccc(F)cc1)c1nc(-c2ccco2)oc1Nc1ccccc1,0%,?,-8%,-38%,-38%
S=C1NC2=C(CCC/C2=C\c2ccc(Cl)cc2)C(c2ccc(Cl)cc2)N1 (centres undefined),8%,·,7.9µM*,-31%,-32%
S=c1[nH]nc(C2CCCCC2)n1/N=C/c1ccccc1,-8%,20µM*,-11%,-38%,56µM*
O=C1/C(=C\c2cc(Cl)c(O)c(Cl)c2)SC(=S)N1Cc1ccccc1,?,14µM*,?,50µM*,50µM*
COc1ccc2[nH]c(C)c(CCNC(=S)Nc3cc(C)ccc3C)c2c1,32%,14%,16%,2%,-21%
Cc1[nH]c2ccccc2c1N=Nc1c(C)n(C)n(-c2ccccc2)c1=O,11%,40µM*,1%,?,-34%
CCCCCC/C(C)=C1/SC(=S)NC1=O,-27%,?,3%,-9%[57.1 µM],-33%
Cc1cc2cc(CNC(=O)c3ccc(S(=O)(=O)N4CCCCC4)cc3)ccc2[nH]1,18%,-14%[59 µM],4%,-33%,-22%
CN(C)S(=O)(=O)c1cccc(C(=O)NCC(=O)NC2CCN(Cc3ccccc3)CC2)c1,10%,?,18%,-1%,-12%
CCc1nnc(NC(=O)CCN2C(=O)CCC2=O)s1,33%,-15%,-12%,7%,-7%
CN1CCN(C2Cc3cc(F)ccc3Sc3ccc(Cl)cc32)CC1 (centres undefined),7%,·,·,·,?
O=[N+]([O-])c1cc(Cl)cc2c1nc(NCCO)c1ccccc12,-22%,?,-4%,-34%,-34%
CCSC1=NC2(CCCCC2)Nc2sc3c(c21)CCCC3,?,4.5µM*,40µM*,?,22µM*
COc1cc(C2C(C(=O)c3ccco3)=C(O)C(=O)N2c2cc(C)on2)cc(Br)c1O (centres undefined),-4%,0%[59 µM],-4%,1%,?
CC(c1ccccc1)n1c(Cn2ncc3ccccc3c2=O)n[nH]c1=S (centres undefined),53%,3.5µM*,-2%,-25%,32µM*
N#C/C(=C/c1ccc(-c2cc(C(=O)O)cc(C(=O)O)c2)o1)c1nc2ccccc2s1,·,11µM*,56µM*,56µM*,·
COc1ccc(Cl)cc1NC(=O)C/C(C)=N/NC(=O)c1ccc(O)cc1,30%,71µM*,11%,-28%,-12%
Cc1ccc(OCCCn2ccnc2)c(Br)c1,?,14µM*,0%,56µM*,22µM*
CC(=O)NC(NC(=S)Nc1ccc(C)cc1C)C(Cl)(Cl)Cl (centres undefined),2%,45µM*,15%,-4%,5%
CC(C)c1ccc(/C=N/NC(=O)c2nnn(-c3nonc3N)c2CN(C)C2CCCCC2)cc1,21%,9%,20%,-4%,-30%
